Source: PubChem BioAssay AID1159580 (chemical genetic matrix, 2015)
Where “and” joins values, the source holds several entries; their conditions need not be identical. Equal entries are not always repeated. Hit rate of the full screen: of about 5,500 compounds, about 2,000 (36%) were called active. About 18% were inconclusive and are not listed. Rule as the data show it: active = normalized growth mostly below about 0.91 (no sharp cut-off); inconclusive = no clear call, values can overlap the other calls; inactive = mostly above about 0.92. The list shows a part of the results.

Test: chemical genetic growth profiling, strain panel (AID 1159580);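 also: tested at 20 µM; growth read once vehicle control cultures reached saturation at 30 °C; 1 = growth at the plate median or of vehicle wells; lower values mean less growth of the strain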
Details: growth OD

Measured: normalized growth

CO[C@H]1[C@H](O)[C@@H](O[C@H]2CC[C@]3(C=O)C4CC[C@]5(C)[C@@H](C6=CC(=O)OC6)CC[C@]5(O)C4CC[C@@H]3C2)O[C@@H](C)[C@@H]1O (some centres not stated)
inactive: S. cerevisiae deletion strains, locus YAL013W, strain DEP1, stronger effect = lower value 0.982 | S. cerevisiae deletion strains, locus YBR021W, strain FUR4, stronger effect = lower value 1.01 | S. cerevisiae deletion strains, locus YBR229C, strain ROT2, stronger effect = lower value 0.959 | S. cerevisiae deletion strains, locus YCL029C, strain bik1, stronger effect = lower value 0.993 | S. cerevisiae deletion strains, locus YDL035C, strain GPR1, stronger effect = lower value 0.986 | S. cerevisiae deletion strains, locus YDL074C, strain BRE1, stronger effect = lower value 1.01 | S. cerevisiae deletion strains, locus YDL101C, strain DUN1, stronger effect = lower value 0.973 | S. cerevisiae deletion strains, locus YDL134C, strain PPH21, stronger effect = lower value 0.986 | S. cerevisiae deletion strains, locus YDL185W, strain tfp1, stronger effect = lower value 0.989 | S. cerevisiae deletion strains, locus YDL192W, strain arf1, stronger effect = lower value 0.99 | S. cerevisiae deletion strains, locus YDR101C, strain arx1, stronger effect = lower value 1 | S. cerevisiae deletion strains, locus YDR150W, strain NUM1, stronger effect = lower value 0.966 | S. cerevisiae deletion strains, locus YDR162C, strain NBP2, stronger effect = lower value 0.978 | S. cerevisiae deletion strains, locus YDR318W, strain mcm21, stronger effect = lower value 1.01 | S. cerevisiae deletion strains, locus YDR388W, stronger effect = lower value 0.999 | S. cerevisiae deletion strains, locus YDR502C, strain sam2, stronger effect = lower value 0.992 | S. cerevisiae deletion strains, locus YEL061C, strain CIN8, stronger effect = lower value 0.984 | S. cerevisiae deletion strains, locus YER110C, stronger effect = lower value 0.973 | S. cerevisiae deletion strains, locus YER155C, strain BEM2, stronger effect = lower value 0.997 | S. cerevisiae deletion strains, locus YER167W, strain BCK2, stronger effect = lower value 0.995 | S. cerevisiae deletion strains, locus YGL078C, strain dbp3, stronger effect = lower value 0.986 | S. cerevisiae deletion strains, locus YGL086W, strain mad1, stronger effect = lower value 0.989 | S. cerevisiae deletion strains, locus YGL248W, strain PDE1, stronger effect = lower value 0.973 | S. cerevisiae deletion strains, locus YGR078C, strain PAC10, stronger effect = lower value 1 | S. cerevisiae deletion strains, locus YGR135W, strain pre9, stronger effect = lower value 1 | S. cerevisiae deletion strains, locus YGR229C, strain SMI1, stronger effect = lower value 0.996 | S. cerevisiae deletion strains, locus YGR252W, strain gcn5, stronger effect = lower value 0.999 | S. cerevisiae deletion strains, locus YHR030C, strain SLT2, stronger effect = lower value 0.987 and 0.975 | S. cerevisiae deletion strains, locus YHR079C, strain IRE1 (second series), stronger effect = lower value 0.99 | S. cerevisiae deletion strains, locus YHR079C, strain IRE1, stronger effect = lower value 0.965 | S. cerevisiae deletion strains, locus YHR094C, strain hxt1, stronger effect = lower value 0.988 | S. cerevisiae deletion strains, locus YHR129C, strain ARP1, stronger effect = lower value 0.996 | S. cerevisiae deletion strains, locus YHR200W, strain rpn10, stronger effect = lower value 0.999 | S. cerevisiae deletion strains, locus YIL066C, strain RNR3, stronger effect = lower value 0.968 | S. cerevisiae deletion strains, locus YIL073C, strain SPO22, stronger effect = lower value 0.994 | S. cerevisiae deletion strains, locus YIL125W, strain kgd1, stronger effect = lower value 0.98 | S. cerevisiae deletion strains, locus YIR030C, strain dcg1, stronger effect = lower value 0.982 | S. cerevisiae deletion strains, locus YJL095W, strain BCK1, stronger effect = lower value 1.04 and 0.973 | S. cerevisiae deletion strains, locus YJL134W, strain LCB3, stronger effect = lower value 0.981 | S. cerevisiae deletion strains, locus YJL168C, strain set2, stronger effect = lower value 0.992 | S. cerevisiae deletion strains, locus YJL187C, strain SWE1 (second series), stronger effect = lower value 0.99 | S. cerevisiae deletion strains, locus YJR043C, strain POL32, stronger effect = lower value 1.01 | S. cerevisiae deletion strains, locus YJR066W, strain TOR1, stronger effect = lower value 0.972 | S. cerevisiae deletion strains, locus YJR075W, strain HOC1, stronger effect = lower value 0.998 | S. cerevisiae deletion strains, locus YKL009W, strain mrt4, stronger effect = lower value 0.943 | S. cerevisiae deletion strains, locus YKL068W, stronger effect = lower value 0.994 | S. cerevisiae deletion strains, locus YKL085W, strain MDH1 (second series), stronger effect = lower value 0.98 | S. cerevisiae deletion strains, locus YKL085W, strain MDH1, stronger effect = lower value 0.98 | S. cerevisiae deletion strains, locus YKL190W, strain CNB1, stronger effect = lower value 0.991 | S. cerevisiae deletion strains, locus YKR001C, strain vps1, stronger effect = lower value 0.993 | S. cerevisiae deletion strains, locus YLR039C, strain RIC1, stronger effect = lower value 0.969 | S. cerevisiae deletion strains, locus YLR058C, strain SHM2, stronger effect = lower value 0.965 | S. cerevisiae deletion strains, locus YLR102C, strain apc9, stronger effect = lower value 0.994 | S. cerevisiae deletion strains, locus YLR113W, strain HOG1, stronger effect = lower value 0.975 | S. cerevisiae deletion strains, locus YLR262C, strain YPT6, stronger effect = lower value 0.972 | S. cerevisiae deletion strains, locus YLR268W, strain sec22, stronger effect = lower value 1.05 | S. cerevisiae deletion strains, locus YLR330W, strain CHS5, stronger effect = lower value 0.982 | S. cerevisiae deletion strains, locus YLR342W, strain FKS1 (second series), stronger effect = lower value 0.998 | S. cerevisiae deletion strains, locus YLR371W, strain rom2, stronger effect = lower value 0.979 | S. cerevisiae deletion strains, locus YLR418C, strain cdc73, stronger effect = lower value 1 | S. cerevisiae deletion strains, locus YML016C, strain PPZ1, stronger effect = lower value 0.987 | S. cerevisiae deletion strains, locus YML032C, strain rad52, stronger effect = lower value 1.01 | S. cerevisiae deletion strains, locus YML124C, strain tub3, stronger effect = lower value 0.989 | S. cerevisiae deletion strains, locus YMR078C, strain ctf18, stronger effect = lower value 0.993 | S. cerevisiae deletion strains, locus YMR223W, strain ubp8, stronger effect = lower value 0.977 | S. cerevisiae deletion strains, locus YMR263W, strain SAP30, stronger effect = lower value 0.987 | S. cerevisiae deletion strains, locus YMR307W, strain GAS1, stronger effect = lower value 0.981 | S. cerevisiae deletion strains, locus YNL067W, strain RPL9B, stronger effect = lower value 1.01 | S. cerevisiae deletion strains, locus YNL128W, strain TEP1, stronger effect = lower value 0.969 | S. cerevisiae deletion strains, locus YNL153C, strain GIM3, stronger effect = lower value 0.994 | S. cerevisiae deletion strains, locus YNL183C, strain NPR1, stronger effect = lower value 0.903 | S. cerevisiae deletion strains, locus YNL233W, strain BNI4, stronger effect = lower value 0.999 | S. cerevisiae deletion strains, locus YNL250W, strain rad50, stronger effect = lower value 0.969 | S. cerevisiae deletion strains, locus YNL271C, strain bni1, stronger effect = lower value 1 | S. cerevisiae deletion strains, locus YNL298W, strain CLA4, stronger effect = lower value 0.992 | S. cerevisiae deletion strains, locus YNL307C, strain MCK1, stronger effect = lower value 0.993 | S. cerevisiae deletion strains, locus YNL322C, strain KRE1, stronger effect = lower value 0.989 | S. cerevisiae deletion strains, locus YNR052C, strain pop2, stronger effect = lower value 1.01 | S. cerevisiae deletion strains, locus YOL006C, strain TOP1, stronger effect = lower value 1.01 | S. cerevisiae deletion strains, locus YOL012C, strain htz1 0.939 | S. cerevisiae deletion strains, locus YOL147C, strain pex11, stronger effect = lower value 0.998 | S. cerevisiae deletion strains, locus YOR061W, strain CKA2, stronger effect = lower value 0.968 | S. cerevisiae deletion strains, locus YOR069W, strain VPS5, stronger effect = lower value 0.988 | S. cerevisiae deletion strains, locus YOR136W, strain idh2, stronger effect = lower value 0.986 | S. cerevisiae deletion strains, locus YOR144C, strain elg1, stronger effect = lower value 0.998 | S. cerevisiae deletion strains, locus YOR184W, strain ser1, stronger effect = lower value 0.981 | S. cerevisiae deletion strains, locus YOR231W, strain MKK1, stronger effect = lower value 0.957 | S. cerevisiae deletion strains, locus YOR316C, strain cot1, stronger effect = lower value 0.985 | S. cerevisiae deletion strains, locus YPL055C, strain LGE1, stronger effect = lower value 0.979 | S. cerevisiae deletion strains, locus YPL241C, strain CIN2, stronger effect = lower value 0.992 | S. cerevisiae deletion strains, locus YPL256C, strain CLN2, stronger effect = lower value 0.948 | S. cerevisiae deletion strains, locus YPR119W, strain clb2, stronger effect = lower value 0.989 | S. cerevisiae deletion strains, locus YPR141C, strain kar3, stronger effect = lower value 0.983 | S. cerevisiae deletion strains, locus YPR163C, strain tif3, stronger effect = lower value 1 | S. cerevisiae deletion strains, locus YPR167C, strain met16, stronger effect = lower value 0.992 | S. cerevisiae deletion strains, strain wtn01, stronger effect = lower value 0.996 | S. cerevisiae strains, strain wild type, stronger effect = lower value 0.978
